Experimental data: PubChem BioAssay AID588689 (Southern Research Specialized Biocontainment Screening …, 2011)
Among all 340,000 compounds or so, about 1,000 (0.29%) were called active. No stated cut-off is given here; in the data, inconclusive means inhibition above about 29% without an active follow-up result; inactive means below that. Only a sample is shown. Potency and affinity values are given separately.

Molecular target: Genome polyprotein (Dengue virus type 2 (strain 16681-PDK53)) (UniProt P29991)
Sequence (P29991 whole entry, looked up): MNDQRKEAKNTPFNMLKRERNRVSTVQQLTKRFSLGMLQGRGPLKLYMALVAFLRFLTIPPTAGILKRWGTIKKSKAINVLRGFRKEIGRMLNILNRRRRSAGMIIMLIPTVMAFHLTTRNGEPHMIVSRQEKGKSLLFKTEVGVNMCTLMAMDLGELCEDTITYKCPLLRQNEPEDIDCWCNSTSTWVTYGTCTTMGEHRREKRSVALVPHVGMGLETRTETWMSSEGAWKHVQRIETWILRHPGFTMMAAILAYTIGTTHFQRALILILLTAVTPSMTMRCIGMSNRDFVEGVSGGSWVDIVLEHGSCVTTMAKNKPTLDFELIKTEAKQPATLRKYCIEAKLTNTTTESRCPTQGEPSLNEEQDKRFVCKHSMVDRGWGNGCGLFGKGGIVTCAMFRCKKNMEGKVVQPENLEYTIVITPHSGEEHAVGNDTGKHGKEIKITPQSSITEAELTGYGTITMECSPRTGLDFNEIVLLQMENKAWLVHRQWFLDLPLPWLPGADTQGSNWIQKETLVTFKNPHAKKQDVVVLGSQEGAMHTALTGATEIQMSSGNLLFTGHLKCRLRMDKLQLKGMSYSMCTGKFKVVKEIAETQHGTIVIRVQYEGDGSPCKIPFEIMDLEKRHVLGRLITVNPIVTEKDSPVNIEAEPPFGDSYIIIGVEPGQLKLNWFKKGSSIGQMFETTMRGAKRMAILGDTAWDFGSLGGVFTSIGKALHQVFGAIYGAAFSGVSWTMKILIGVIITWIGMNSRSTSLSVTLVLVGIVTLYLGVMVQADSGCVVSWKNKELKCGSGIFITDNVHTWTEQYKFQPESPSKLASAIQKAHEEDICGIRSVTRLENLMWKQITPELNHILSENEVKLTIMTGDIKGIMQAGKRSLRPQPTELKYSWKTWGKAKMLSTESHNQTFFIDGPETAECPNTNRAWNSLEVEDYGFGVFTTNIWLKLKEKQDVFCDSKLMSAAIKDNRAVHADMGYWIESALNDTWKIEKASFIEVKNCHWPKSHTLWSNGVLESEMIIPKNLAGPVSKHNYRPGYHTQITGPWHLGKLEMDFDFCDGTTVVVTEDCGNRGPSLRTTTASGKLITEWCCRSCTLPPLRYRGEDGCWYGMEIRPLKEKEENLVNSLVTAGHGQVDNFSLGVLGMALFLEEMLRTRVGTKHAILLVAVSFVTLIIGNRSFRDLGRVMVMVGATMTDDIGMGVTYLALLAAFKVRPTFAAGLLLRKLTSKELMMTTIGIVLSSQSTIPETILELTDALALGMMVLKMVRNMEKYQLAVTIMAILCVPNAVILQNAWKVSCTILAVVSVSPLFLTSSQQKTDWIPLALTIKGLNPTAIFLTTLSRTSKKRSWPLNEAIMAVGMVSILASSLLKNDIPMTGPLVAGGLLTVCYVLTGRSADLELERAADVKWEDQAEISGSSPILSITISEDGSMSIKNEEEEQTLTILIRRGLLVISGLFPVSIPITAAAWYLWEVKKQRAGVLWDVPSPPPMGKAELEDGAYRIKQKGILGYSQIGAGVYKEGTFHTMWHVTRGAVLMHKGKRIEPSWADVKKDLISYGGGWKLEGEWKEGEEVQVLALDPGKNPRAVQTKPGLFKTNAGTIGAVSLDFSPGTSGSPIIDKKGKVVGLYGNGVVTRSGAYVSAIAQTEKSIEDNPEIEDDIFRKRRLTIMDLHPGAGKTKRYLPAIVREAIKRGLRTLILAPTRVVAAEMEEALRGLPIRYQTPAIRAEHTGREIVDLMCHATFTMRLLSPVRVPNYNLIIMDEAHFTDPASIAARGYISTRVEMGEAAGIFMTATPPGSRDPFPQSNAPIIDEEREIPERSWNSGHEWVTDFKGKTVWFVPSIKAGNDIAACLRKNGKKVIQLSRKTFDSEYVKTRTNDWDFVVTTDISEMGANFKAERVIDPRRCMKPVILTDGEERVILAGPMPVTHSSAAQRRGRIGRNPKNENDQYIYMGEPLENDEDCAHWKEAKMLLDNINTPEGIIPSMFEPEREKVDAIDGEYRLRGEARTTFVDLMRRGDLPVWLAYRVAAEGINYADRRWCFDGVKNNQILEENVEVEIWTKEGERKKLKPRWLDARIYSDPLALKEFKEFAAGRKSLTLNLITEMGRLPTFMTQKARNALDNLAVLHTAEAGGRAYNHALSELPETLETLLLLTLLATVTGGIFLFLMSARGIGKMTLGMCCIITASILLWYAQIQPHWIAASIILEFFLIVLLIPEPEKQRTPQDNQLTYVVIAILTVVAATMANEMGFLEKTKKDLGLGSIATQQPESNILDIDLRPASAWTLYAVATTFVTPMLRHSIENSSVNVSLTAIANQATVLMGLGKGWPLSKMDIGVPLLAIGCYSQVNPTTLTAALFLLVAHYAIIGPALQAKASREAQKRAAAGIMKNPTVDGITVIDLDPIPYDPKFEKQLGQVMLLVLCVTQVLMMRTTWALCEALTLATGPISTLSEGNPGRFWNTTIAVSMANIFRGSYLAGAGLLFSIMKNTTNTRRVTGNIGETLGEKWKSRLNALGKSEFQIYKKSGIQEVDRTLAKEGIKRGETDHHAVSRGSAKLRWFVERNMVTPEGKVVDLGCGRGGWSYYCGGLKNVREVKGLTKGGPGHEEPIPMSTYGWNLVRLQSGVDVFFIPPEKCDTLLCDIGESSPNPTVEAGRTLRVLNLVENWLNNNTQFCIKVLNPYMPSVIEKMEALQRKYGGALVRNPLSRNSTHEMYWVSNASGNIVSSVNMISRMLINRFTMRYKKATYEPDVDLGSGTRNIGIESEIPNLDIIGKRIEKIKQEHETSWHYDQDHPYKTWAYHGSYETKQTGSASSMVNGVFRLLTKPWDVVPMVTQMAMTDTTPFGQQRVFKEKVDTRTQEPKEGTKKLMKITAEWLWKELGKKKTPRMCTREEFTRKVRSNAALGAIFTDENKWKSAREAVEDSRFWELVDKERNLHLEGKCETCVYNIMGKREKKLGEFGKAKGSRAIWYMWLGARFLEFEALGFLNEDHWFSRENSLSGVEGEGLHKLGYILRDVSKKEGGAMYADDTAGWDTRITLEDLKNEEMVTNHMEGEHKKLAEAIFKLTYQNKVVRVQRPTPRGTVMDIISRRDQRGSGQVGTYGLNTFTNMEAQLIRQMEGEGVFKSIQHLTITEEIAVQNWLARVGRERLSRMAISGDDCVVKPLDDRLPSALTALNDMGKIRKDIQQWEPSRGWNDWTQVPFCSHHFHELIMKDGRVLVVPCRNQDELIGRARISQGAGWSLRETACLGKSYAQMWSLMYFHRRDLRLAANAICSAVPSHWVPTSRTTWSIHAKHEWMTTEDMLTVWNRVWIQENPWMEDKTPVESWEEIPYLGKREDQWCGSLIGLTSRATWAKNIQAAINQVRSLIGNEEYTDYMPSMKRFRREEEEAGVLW
Experiment: Dengue-2 NS5 methyltransferase inhibitors, primary screen, biochemical, confirmation dose response (AID 588689)
Conditions: Dengue-2 NS5 methyltransferase capping enzyme assay, at 25 µM, stronger effect = higher value
[1] = measured here: pilot screen replicate inhibition

COc1ccc(N(CC(=O)NCCc2ccc(Cl)cc2)S(=O)(=O)c2c(C)[nH]c(=O)[nH]c2=O)cc1
inhibition: -3.87% (inactive)

C=CC[C@@H](CC(=O)N[C@@H](CO)Cc1ccccc1)C(=O)NC[C@@H](OC(=O)[C@@H](CC=C)Cc1ccc(F)cc1)c1ccccc1
inhibition: -8.18% (inactive)

CO/N=C(/C)CCS(=O)(=O)c1ccccc1
inhibition: -0.73% (inactive)

CC(C(=O)Nc1nncs1)N1C(=O)C2C3C=CC(C3)C2C1=O (stereo unspecified)
inhibition: -5.41% (inactive)

CCN(CC(=O)NCc1cccs1)C(=O)CCC(=O)c1ccc(C)cc1
inhibition: -8.12% (inactive)

NC(=O)C1CCN(C(=O)CN(C2CCCCC2)S(=O)(=O)c2ccc(F)cc2)CC1
inhibition: -9.49% (inactive)

CCN(CC)S(=O)(=O)c1ccc2c(c1)N(CC(=O)N1CCC(C(N)=O)CC1)C(=O)CO2
inhibition: -6.21% (inactive)

O=S(=O)(c1ccc2ccccc2c1)N1CCN(S(=O)(=O)c2c(F)cccc2F)CC1
inhibition: 1.65% (inactive)

CCOc1cc(Cl)c(NC(C)=O)cc1OCC
inhibition: -5.19% (inactive)

COc1cc(O)c(NC(C)=O)c2nonc12
inhibition: 15% (inactive)

CC(C)(C)OC(=O)N1CCN(C(=O)c2[nH]cnc2C(=O)Nc2cccc(Cl)c2)CC1
inhibition: -10.3% (inactive)

O=CN1CCN(C(=S)NC(=O)c2ccc(Cl)cc2)CC1
inhibition: -3.86% (inactive)

COC(=O)C1=C(C)NC(=O)/C1=C\c1cccs1
inhibition: 2.73% (inactive)

C=CCN1C(=O)/C(=C\c2cccs2)C(C(=O)OC)=C1C
inhibition: -4.71% (inactive)

O=C1NN(c2ccc(F)cc2)C(=O)/C1=C/c1cccs1
inhibition: 8.53% (inactive)

CC(C)CN1C(=O)/C(=C/c2cccs2)NC1=S
inhibition: 4.84% (inactive)

COc1ccc(NS(=O)(=O)c2cccc(C(=O)NCC3(N(C)C)CCCCC3)c2)cc1
inhibition: -10.1% (inactive)

COCCNC(=O)c1ccc2c(=O)n(Cc3ccco3)c(SCC(=O)Nc3ccc(OC)cc3OC)nc2c1
inhibition: -3.55% (inactive)

COc1ccccc1N1CCN(S(=O)(=O)c2ccc3nc(-c4ccccc4)[nH]c3c2)CC1
inhibition: 1.09% (inactive)

O=C(CSc1nc2c(c(=O)[nH]1)CCC2)Nc1cccc(Cl)c1
inhibition: -8.06% (inactive)

O=C(NN=C1CCCC1)C(=O)Nc1cccc(C(F)(F)F)c1
inhibition: -3.35% (inactive)

O=c1c2c(nc3cc(-c4cccc(Cl)c4)[nH]n13)CCCC2
inhibition: 1.45% (inactive)

O=C(O)CSc1c2c(nc3cc(C(=O)Nc4cccc(C(F)(F)F)c4)ccc13)CCC2
inhibition: 2.95% (inactive)

Cc1ccc(S(=O)(=O)/N=C(\Nc2cccc(C)c2)Nc2nc(C)cc(C)n2)cc1
inhibition: -1.83% (inactive)

N#Cc1c(Nc2ccccc2)sc(C(=O)C2CC2)c1N
inhibition: -8.93% (inactive)

CCN(CC)CCNC(C(=O)Nc1ccc([N+](=O)[O-])cc1Br)c1ccccc1 (stereo unspecified)
inhibition: 3.24% (inactive)

COc1cc(C(=O)O)ccc1Cl
inhibition: -1.59% (inactive)

Cc1cccc(N=Nc2cnc(N)s2)c1
inhibition: 0.79% (inactive)

CC(Oc1ccc2c(-c3ccccc3)cc(=O)oc2c1)C(=O)NCCCn1ccnc1 (stereo unspecified)
inhibition: 2.17% (inactive)

CCC(=O)Nc1c(C)cc(C)cc1Cl
inhibition: -1.67% (inactive)

CCCC(=O)Nc1ccccc1NC(=O)CCC
inhibition: 0% (inactive)

CC(C)NC1=C(Cl)C(=O)c2ccccc2C1=O
inhibition: -0.68% (inactive)

CCC(=O)NC1=C(Nc2ccc(N)cc2)C(=O)c2ccccc2C1=O
inhibition: 7.83% (inactive)

O=C(NCCc1ccccc1)c1nc(CS(=O)(=O)c2ccc(Cl)cc2)no1
inhibition: -1.81% (inactive)

CCCCCC1CC(CC(=O)NC(=S)Nc2ccccc2Cl)C(=O)O1 (stereo unspecified)
inhibition: -4.68% (inactive)

Nc1c(C(=O)O)ccc2c1C(=O)c1ccccc1C2=O
inhibition: 24.7% (inactive)

CN(C)S(=O)(=O)c1cccc2c1C(=O)c1ccccc1C2=O
inhibition: -1.92% (inactive)

CC1(Cc2cn(CCC#N)c3ccccc23)OCCO1
inhibition: 6.35% (inactive)

CC1(C)CC(=O)C(C(c2cccc([N+](=O)[O-])c2)C2C(=O)CC(C)(C)CC2=O)C(=O)C1
inhibition: 0% (inactive)

CC1(C)CC(=O)C(C(=O)Cc2ccccc2[N+](=O)[O-])C(=O)C1
inhibition: -1.48% (inactive)

CCOC(=O)c1cc(CC)sc1/N=C/C1C(=O)CC(C)(C)CC1=O
inhibition: -17.9% (inactive)

C/[N+]([O-])=C\C1C(=O)CC(C)(C)CC1=O
inhibition: -2.92% (inactive)

Cc1ccc2nc(SCn3nnc4ccccc4c3=O)[nH]c2c1
inhibition: -4.53% (inactive)

COc1ccc(OCCCC(=O)ON=C(N)c2ccccc2Cl)cc1
inhibition: 1.1% (inactive)

CN(CCc1ccccc1)C(=O)c1ccc(NC(=O)Cc2ccc(NC(=O)C3CCCN(C(=O)C4CCC4)C3)cc2)cc1 (stereo unspecified)
inhibition: 0% (inactive)
inhibition [1]: 0.92%

COC(=O)c1ccc(NC(=O)CSc2nnc(COc3c(C)cccc3C)o2)cc1
inhibition: -9.55% (inactive)

CC1CC(=O)c2cc(-c3ccccc3)oc2C1 (stereo unspecified)
inhibition: 5.14% (inactive)

CC1CCC(O)(C(C(=O)O)c2ccccc2)CC1 (stereo unspecified)
inhibition: -8.55% (inactive)

COc1cc(NC(=O)CSc2ccc(-c3ccccn3)nn2)cc(OC)c1
inhibition: 0% (inactive)

O=C(NNC1CC(=O)N(c2cccc(Cl)c2)C1=O)c1cccs1 (stereo unspecified)
inhibition: 3.87% (inactive)

O=C1CSC(=Nc2ccc(O)cc2)N1c1ccc(O)cc1
inhibition: -5.52% (inactive)

O=C1CSC(=Nc2ccc(O)cc2)N1
inhibition: -4.89% (inactive)

CN(C(=O)CC1C(=O)NCCN1Cc1ccccc1C(F)(F)F)C1CCOCC1 (stereo unspecified)
inhibition: 0.91% (inactive)

O=C(NCCCN1CCCC1)C1CCN(C(=O)c2cc3sccc3n2Cc2ccc(F)cc2)CC1
inhibition: -2.07% (inactive)

CC(/C=C/c1ccco1)=N\NC(=O)COc1ccc(C)c(C)c1
inhibition: -10.9% (inactive)

CC(=O)Nc1ccc(/C(N=Nc2ccccc2)=N/N=C(N)N)cc1
inhibition: 7.72% (inactive)

O=C(O)c1cccc(N/N=C(\N=Nc2ccccc2)c2ccccc2)c1
inhibition: 12.7% (inactive)

CCCCn1c(SCC2CCCO2)nc2cc(S(N)(=O)=O)ccc21 (stereo unspecified)
inhibition: -11.1% (inactive)

CC1CCN(S(=O)(=O)c2ccc(C(=O)Nc3nnc(C4CC4)o3)cc2)CC1
inhibition: -8.7% (inactive)

COc1cc(NC(=O)CN2CC(c3ccccc3)CC2=O)cc(OC)c1 (stereo unspecified)
inhibition: 0.73% (inactive)

CCn1cc(Br)c(C(=O)N2CCN(c3ccccc3)CC2)n1
inhibition: -5.15% (inactive)

N#CC(=C1C=C(Br)C(=NO)C=C1Cl)c1cccc2ccccc12
inhibition: 24.1% (inactive)

COc1ccc(C(C#N)=C2C=C(Cl)C(=NO)C=C2Cl)cc1
inhibition: 27.6% (inactive)

Cc1cc(C)cc(NC(=O)CS(=O)(=O)c2cccc3nsnc23)c1
inhibition: -0.79% (inactive)

Cc1ccc(NS(=O)(=O)Cc2ccccc2)cc1Cl
inhibition: -1.36% (inactive)

CCC1CCCCN1S(=O)(=O)c1ccc2c(c1)CCN2C(C)=O (stereo unspecified)
inhibition: -10.9% (inactive)

CC(=O)c1ccc(-n2c(=O)[nH]c(=O)c3c(N)c(C(=O)c4ccc(Cl)cc4)sc32)cc1
inhibition: -6.85% (inactive)

CC(C)(C)OC(=O)C[C@@H]1C/C=C\C[C@@H](CC(=O)N(CCO)Cc2ccccc2)C(=O)N2CCC[C@H]2COC1=O
inhibition: -2.31% (inactive)
inhibition [1]: -4.54%

CC1=NN(c2ccc(C)cc2C)C(=O)C1C(c1ccccc1O)C1C(=O)N(c2ccc(C)cc2C)N=C1C (stereo unspecified)
inhibition: 15.6% (inactive)

CC1=NN(c2ccc(C)cc2C)C(=O)C1C(c1cccc(O)c1)C1C(=O)N(c2ccc(C)cc2C)N=C1C (stereo unspecified)
inhibition: 26.6% (inactive)

CCc1ccc(OCC(O)CNC(C)(C)C)cc1 (stereo unspecified)
inhibition: -2.07% (inactive)

CCOc1ccc(/C=C\c2nc(O)c([N+](=O)[O-])c(=O)[nH]2)cc1OCC
inhibition: -0.66% (inactive)

O=[N+]([O-])c1cccc(/C=C/c2nc[nH]c2[N+](=O)[O-])c1
inhibition: -14.1% (inactive)

O=[N+]([O-])c1cccc(/C=C/c2ccncc2)c1
inhibition: 2.32% (inactive)

Cn1c(/C=C/c2ccc(Cl)cc2Cl)c([N+](=O)[O-])c(=O)n(C)c1=O
inhibition: 2.64% (inactive)

Clc1ccc(/C=C/c2nc3ccccc3[nH]2)c(Cl)c1
inhibition: 3.38% (inactive)
inhibition [1]: -0.3%

O=c1[nH]c(/C=C\c2cccc(Cl)c2)nc(O)c1[N+](=O)[O-]
inhibition: 15.9% (inactive)

Clc1ccc(C=Cc2ccccn2)c(Cl)c1
inhibition: 3.5% (inactive)

CCOc1ccc(/C=C/c2c([N+](=O)[O-])c(=O)n(C)c(=O)n2C)cc1
inhibition: 0.74% (inactive)

O=[N+]([O-])c1cccc(C=NN2CCCCCC2)c1
inhibition: -2.33% (inactive)

O=c1cc(O)c2sc3nc4c(c(C(F)(F)F)c3c2[nH]1)CCCCC4
inhibition: 0.88% (inactive)

Cc1cc(-c2csc(Nc3ccccn3)n2)ccc1F
inhibition: -8.87% (inactive)

O=C(NCCCn1ccnc1)c1cccc(S(=O)(=O)Nc2ccccc2F)c1
inhibition: -2.82% (inactive)

COc1cccc(N=C2SC(CC(=O)Nc3ccccc3)C(=O)N2Cc2ccccn2)c1 (stereo unspecified)
inhibition: -4.38% (inactive)

COc1ccc(-c2c(-c3cc(OC)cc(OC)c3)n(C)c3ccc(-c4ccc(OC)cc4F)cc23)cc1
inhibition: -1.04% (inactive)

Cc1nc(SCC(=O)N2c3ccccc3Sc3ccccc32)n[nH]1
inhibition: -1.38% (inactive)

O=C(CSc1nnc(-c2ccccc2)n1-c1ccccc1)N1c2ccccc2Sc2ccccc21
inhibition: -3.27% (inactive)

COCCCNCC(O)COc1cccc2[nH]c(C)cc12 (stereo unspecified)
inhibition: 3.64% (inactive)

CC1(C)CC(CC(=O)O)(c2ccccc2)CCO1 (stereo unspecified)
inhibition: -6.14% (inactive)

C=CCNC(=O)c1ccc(OC)cc1
inhibition: -4.57% (inactive)

O/N=C\c1ccccc1Oc1ccc(F)cc1
inhibition: -8.72% (inactive)

Cc1ccc(S(=O)(=O)Oc2ccccc2/C=N/O)cc1
inhibition: -1.81% (inactive)

Cc1ccc(S(=O)(=O)Oc2ccccc2/C=C2/SC(=O)NC2=O)cc1
inhibition: 6.22% (inactive)

O=C1NC(=O)C(=Cc2ccccc2)N1
inhibition: -3.98% (inactive)

Cc1ccc(S(=O)(=O)Oc2ccccc2/C=C2\SC(=O)NC2=O)cc1
inhibition: 12.8% (inactive)

O=C(O)/C=C\c1ccccc1Oc1ccc(F)cc1
inhibition: -0.72% (inactive)

O=c1cc(Cl)c(-c2ccccc2)n[nH]1
inhibition: -1.61% (inactive)

Cc1ccc(S(=O)(=O)Oc2ccccc2/C=N/NC(N)=S)cc1
inhibition: -0.7% (inactive)
